Source: PubChem
Tb PYK inh: inhibitors of Trypanosoma brucei pyruvate kinase. Q57TT1. TbPYK enzyme, Kinase-Glo Plus ATP luminescence, 45 min. Potency, µM (series often up to 76.8 µM), for the others: at the top dose activity, negative = inhibition, actives largely listed as inhibitors. hit rate 0.12% among 410,000. AID 624173; note: potency is the fitted concentration of half-maximal effect; nearly all actives have a fitted effect of over 50% in size
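T. brucei PYK with substrate was exposed to pin-transferred compounds across a concentration series, then started with 130 uM ADP (final). After 45 min at room temperature, Kinase-Glo Plus luminescence was read, normalized and curve-fitted.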
HCMV inh: human cytomegalovirus inhibition | activity change, negative = inhibition, % at 57.5 µM | hit rate 4.5% among 410,000 | HFF cells, HCMV-luciferase reporter, 72 h; hits give low values; in the data active = activity change below about -60%; inconclusive = no clear call, values can overlap the other calls; inactive = above about -39%
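Steps: HFFs plated, 16 h 37C; compounds added; HCMV-luciferase added to MOI 1 PFU/cell; 72 h 37C; OneGlo reagent, 5 min room temperature; luminescence read, normalized to controls.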
LmPK inhibitor: blocks Leishmania mexicana pyruvate kinase activity; Potency, µM (highest dose often 57.5 µM), for the others: at the top dose activity change, negative = inhibition, most hits filed as inhibitors; purified LmPK, Kinase-Glo ATP luminescence, 1 h; hit rate 0.37% among 290,000; note: potency is the fitted concentration of half-maximal effect
Target sequence (Q27686 whole entry, looked up): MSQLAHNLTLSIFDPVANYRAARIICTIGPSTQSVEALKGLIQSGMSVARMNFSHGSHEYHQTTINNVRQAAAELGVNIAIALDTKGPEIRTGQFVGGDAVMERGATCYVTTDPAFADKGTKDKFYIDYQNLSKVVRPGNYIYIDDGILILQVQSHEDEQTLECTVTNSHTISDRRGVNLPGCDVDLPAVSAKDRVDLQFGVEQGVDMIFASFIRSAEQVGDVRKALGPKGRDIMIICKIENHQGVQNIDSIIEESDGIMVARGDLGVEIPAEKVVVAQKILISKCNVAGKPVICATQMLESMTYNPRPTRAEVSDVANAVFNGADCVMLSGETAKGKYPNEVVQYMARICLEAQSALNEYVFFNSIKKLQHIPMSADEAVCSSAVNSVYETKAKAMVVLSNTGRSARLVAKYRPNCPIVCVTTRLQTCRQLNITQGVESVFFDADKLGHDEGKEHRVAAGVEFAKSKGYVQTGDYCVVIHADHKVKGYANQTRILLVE
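In 50 mM imidazole pH 7.2 with 7 mM MgCl2, LmPK (0.1 nM) turned over PEP (0.5 mM) and ADP (0.1 mM) for 1 h at room temperature. Luciferase read-out of ATP.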
Vaccinia Venus: vaccinia inhibition (Venus reporter). Vaccinia virus Venus reporter expression, fluorescence. Potency, µM (series often up to 36.5 µM), without a hit: at the top dose activity change, negative = inhibition, usual class: inhibitors. hit rate 0.46% among 330,000. AID 720580; calls by dose curve; tested in A549 cells; note: potency is the fitted concentration of half-maximal effect; nearly all actives have a fitted effect of over 30% in size
VACV mCherry inh: inhibitors of vaccinia virus infection (mCherry reporter signal); Vaccinia virus mCherry reporter infection, fluorescence; Potency, µM (series often up to 36.5 µM), without a hit: at the highest dose activity change, negative = inhibition, hits mostly inhibitors; hit rate 0.63% among 310,000; AID 720579; calls by dose curve; tested in A549 cells; note: potency is the fitted concentration of half-maximal effect; nearly all actives have a fitted effect of over 35% in size
Starred values were filed as active, the others as inactive; i = inactive; ? = inconclusive; . = no result given; ! = repeats disagree; [ ] = another dose, or the depositor's remark. Sampled rows, rich in hits. Any-hit rate of the full collection: about 5%. Unless noted, calls come from the whole dose curve; as a rule, active = well fitted curve in the direction sought with a large enough effect; inconclusive = small, poorly fitted or top-dose-only effect, or another doubt; inactive = no such curve, though single readings can be large; an effect the other way counts as inactive or inconclusive. % is set by controls: 0 for no effect and ±100 for the full control effect.

SMILES	Tb PYK inh	HCMV inh	LmPK inhibitor	Vaccinia Venus	VACV mCherry inh
COc1ccccc1NC(=O)CSc1nnc2ccc(-c3ccccn3)nn12	-4.4%	6.1	.	-10.4%	-15.4%
Cc1cccc(N(C)S(=O)(=O)c2ccc(-c3cc(C)no3)s2)c1	4.2%	-73.8*!	3.8%	-20.8%[7.34 µM]	-20.0%[7.34 µM]
Nc1ccn([C@@H]2O[C@H](CNC(=O)[C@H]3CCC(=O)N3)[C@@H](O)[C@H]2O)c(=O)n1	-9.5%	-5.5	.	1.8%	i
C=C1CCC[C@]2(C)C[C@H]3OC(=O)C(CN[C@@H](C)c4ccccc4)[C@H]3CC12 (stereo not given in full)	0.7%	-63.9*	9.0%	?	?
O=S(=O)(c1ccc(F)cc1)c1nc(-c2ccco2)oc1Nc1ccc(F)cc1	-4.4%	-73.6*	-3.3%	.	.
COc1ccc(-c2cc(C(=O)N/N=C/c3sccc3C)c3ccccc3n2)c(OC)c1	3.6%	-63.2*	1.1%	-19.7%	28.2µM*
O=C(NCC(c1ccco1)S(=O)(=O)c1ccc(Cl)cc1)c1ccccc1F (stereo not given)	0.9%	19.4	.	-8.0%	-4.7%
O=C(O)c1ccccc1/C=N/Nc1nc(N2CCCCC2)nc(N2CCCCC2)n1	.	?	4.7%	.	.
Nc1ccn([C@@H]2O[C@H](CO)[C@H](O)C2(F)F)c(=O)n1	2.1%	.	.	.	.
CC(=O)Nc1ccc(C(=O)COC(=O)CCN2C(=O)C3CC=CCC3C2=O)cc1 (stereo not given)	-4.1%	8.5	-12.4%	.	.
CCN(C(=O)CN1C(=O)COc2ccc(S(=O)(=O)N3CCOCC3)cc21)c1cccc(C)c1	-9.8%	79.5	.	-15.2%	-5.8%
O=C(NC(=S)N1CCCC(C(F)(F)F)C1)c1ccc(F)cc1 (stereo not given)	0.0%	-66.1*	-0.1%	-4.7%	-1.2%
CC1CC(C)CN(S(=O)(=O)c2ccc(NC(=O)CCN3C(=O)C4CC=CCC4C3=O)cc2)C1 (stereo not given)	-4.6%	47.9	.	.	.
Cc1ccc(C(=O)N/N=C/c2ccc([N+](=O)[O-])s2)cc1	0.5%	-23.8	3.2%	?	-11.8%[1.46 µM]
O=C([O-])c1ccc(-[n+]2c(-c3ccccc3)cc(-c3ccccc3)cc2-c2ccccc2)cc1	-0.8%	18.3	.	-1.4%	i
COc1cc(OC)c2c(-c3cccc(-c4ccc(CO)cc4)c3)cc(=O)oc2c1	2.0%	.	.	10µM*	?
CCN(CC)S(=O)(=O)c1ccc2oc(Nc3ccc(OC)cc3OC)nc2c1	3.1%	4.1	2.5%	-14.9%	-21.8%
Cc1ccc(/C=N/N2CCN(c3ccccn3)CC2)cc1	-1.8%	-27.6	-1.1%	-0.9%	-14.0%
CN(Cc1ccccc1)C(=O)CNC(=O)C12CC3CC(CC(C3)C1)C2	-3.2%	3.3	.	.	.
CN(C)CCNC(=O)c1cccc(-c2cnc3c(NC=O)cc(-c4ccc(S(C)(=O)=O)cc4)cn23)c1	-1.5%	-65.8*	.	5.7%	47.3%
O=C(c1n[nH]c(=O)c2ccccc12)N1CCN(c2ccccc2)CC1	-3.4%	12.6	0.9%	-1.2%	-17.9%
O=C(CCCl)N1c2ccccc2C=Cc2ccccc21	-0.9%	-71.4*	.	.	.
NC(=O)c1cc([N+](=O)[O-])ccc1NCc1ccc(F)cc1	-7.2%	-80.8*	.	-20.8%	-21.2%
COc1ccccc1-n1c(-c2cc(-c3ccc(F)cc3)n[nH]2)n[nH]c1=S	?	19.6	-27.7%	-8.6%	-19.0%
COc1ccc(CCN(C)C(=O)Cc2ccc(-c3ccccc3)cc2)cc1OC	2.6%	-76.0*	2.2%	-19.3%	?
SMILES	Tb PYK inh	HCMV inh	LmPK inhibitor	Vaccinia Venus	VACV mCherry inh
COCCN1C(=O)c2oc3ccc(C)cc3c(=O)c2C1c1ccc(C(=O)OC)cc1 (stereo not given)	3.3%	?	.	-9.2%	-9.2%
CC(Sc1ncnc2ccccc12)C(=O)Nc1ccc2c(c1)OCCO2 (stereo not given)	-9.3%	-72.6*	2.9%	?	?
Cc1ccc(-n2nc3c(N4CCCC(C(=O)NCc5ccccc5C)C4)nnc(C)c3c2C)cc1 (stereo not given)	2.9%	-63.5*	.	?	?
COc1ccc(OC(C)C(=O)N(C)Cc2nc(-c3ccc(OC)cc3)no2)cc1 (stereo not given)	-1.8%	-64.5*	-2.7%	-5.9%	-19.4%
COc1ccc(C)cc1NC(=O)CC1COc2ccccc2O1 (stereo not given)	-8.6%	-61.5*	1.0%	-15.5%	-9.9%
Cc1ccc(C(C)C)cc1OCC(=O)NNC(=O)Nc1ccccc1	-5.2%	-37.5	-2.6%	-26.2%	-3.7%
CCOc1ccc(NC(=O)CCNc2c(N3CCCC3)c(=O)c2=O)cc1	0.9%	-60.9*	0.8%	-11.6%	-11.0%
Cc1cc(S(=O)(=O)N(Cc2ccc(C(C)C)cc2)CC2CCCO2)ccc1-n1cnnn1 (stereo not given)	6.4%	-77.2*	8.5%	?	-19.7%
O=C(O)CCSc1nnc(COc2cccc3ccccc23)n1-c1cccc(Cl)c1	1.3%	-99.0*	-3.7%	-0.8%	i
Nc1ncnc2c1ncn2[C@@H]1O[C@H](CNCc2ccccc2OCc2ccc(Cl)cc2Cl)[C@@H](O)[C@H]1O	-4.7%	-28.4	.	-13.8%	i
COC(=O)NC1CSCC1OC(=O)CCN1C(=O)c2ccccc2C1=O (stereo not given)	-4.4%	-25.7	-10.5%	6.7%	-16.0%
CC(O)CN(CC(C)O)c1ccc2c(c1)Cc1cc([N+](=O)[O-])ccc1-2 (stereo not given)	-13.6%	158.1	.	133.2%	-7.2%
O=C(NCCN1C(=O)S/C(=C\c2ccccc2)C1=O)c1cc(S(=O)(=O)N2CCOCC2)c(Cl)cc1Cl	-8.9%	-4.2	3.8%	-15.2%	-2.7%
CN(Cc1nc(-c2cnccn2)no1)CC1CCN(Cc2ccccc2)CC1	1.4%	18.1	-5.4%	.	.
COc1ccc(NC(=O)c2c(NC(=O)c3ccc(Br)cc3)sc3c2CCCC3)cc1	1.4%	-62.7*	.	-22.6%	-15.9%
Cc1c(-c2ccccc2)n(-c2ccccc2O)c2nc3c(c(=O)n(C)c(=O)n3C)n12	3.1%	-63.5*	.	-15.7%	-17.6%
O=C1c2ccccc2C(c2nnnn2Cc2ccccc2)N1CCCN1CCOCC1 (stereo not given)	5.6%	-23.5	.	-0.6%	2.1%
CCc1ccccc1N(C)C(=O)c1cc2c(=O)oc3ccccc3c2s1	-1.2%	-8.7	.	2.51µM*	-9.0%
COc1ccc(-n2c(=S)[nH]c3cc(C(=O)Nc4ccc(F)cc4)ccc3c2=O)c(OC)c1	1.4%	-69.7*	-8.0%	-25.3%	-18.5%
CC1=Nc2cc(C(=O)NC(C)C)ccc2Sc2ccc(C)cc21	0.2%	-76.9*	.	-20.7%[7.34 µM]	-29.9%[7.34 µM]
CC1(C(=O)Nc2ccc3c(c2)OCCO3)CCC(=O)N1C1CC1 (stereo not given)	0.3%	-100.2*	.	5.3%	i
CC(=O)N1CCN(c2ccc(NCc3cccc(C)c3)cc2)CC1	-18.7%	-76.7*	.	.	.
Cc1ccc(C)c(NC(=O)CSc2nc(C)cs2)c1	-11.6%	-4.6	.	.	.
CCCCn1nc(C(=O)Nc2ccc3c(c2)OCCO3)c2ccccc2c1=O	3.3%	-68.6*	.	.	.
CCn1c(CN2c3ccccc3Sc3ccccc32)n[nH]c1=S	-19.6%	-62.0*	-18.5%	2.9%	-13.9%
CCOC(=O)c1c(C)oc2nc(C)nc(NCc3ccc(OC)cc3)c12	0.2%	-1.2	.	-11.2%	-10.3%
O=C(NC1CCCCC1)c1ccc2c(c1)S(=O)(=O)c1ccccc1C2=O	-10.4%	-4.6	.	-12.6%	?
